Results on 98 compounds are retold here after ChEMBL document CHEMBL3988442, “University of Dundee, Small-Polar-MMV Screening Library” (2021).

The campaign covered roughly 53,000 compounds. About 900 (1.7%) showed an effect of 50% or more. Only a selection was taken, and strong results are over-represented in it overall.

In the experiment the test system is Mycobacterium tuberculosis. Kind of experiment: Cornell - Phenotypic assay to identify agents that inhibit growth of Mycobacterium tuberculosis. The following applies: 10 mM as filed; unlikely as a test dose. The format is functional. More on the design: scale not given: direction of the effect not stated beside the values.
In the case of `CCC[C@H]1CN(c2nc(CO)cs2)C[C@@H]1NC(=O)C1(COC)CC1`, the “Percent Effect” value is on record as 20.53%.

Take `O=C(c1cc(-c2cccs2)cs1)N1CCSCC1`: the “Percent Effect” value is on record as 48.33%.

In the case of `CC(C)(C)c1nc(CN(CCO)Cc2cc(Br)ccc2F)no1`, the “Percent Effect” value was 21.92%.

As for `O=C(O)c1ccnc2c(Br)cccc12`, the “Percent Effect” value came out at 13.48%.

For `N#Cc1nc(COc2ccc3c(c2)OCO3)oc1N1CCCCCC1`, the “Percent Effect” value came to 35.88%.

As to `c1ccc2oc(CCCN3CCCCC3Cn3cncn3)nc2c1` (stereo not drawn), the “Percent Effect” value is given as 60.48%.

With `Cc1ccc(C#N)c(N2CC(C)(C)[C@@](C)(O)C2)n1`, the “Percent Effect” value was 10.2%.

As for `O=C(CCC(=O)N1CCC(Oc2ncccc2Br)CC1)c1ccccc1`, the “Percent Effect” value came out at 95.35%.

On to `CC(=O)NCCCC(=O)N1CCC(Sc2cccc(C)c2)CC1`, for which the “Percent Effect” value turned out to be 15.76%.

For the compound `Cc1nc(C)c(C(=O)N2CCc3nnc(C4CCCCN4C)n3CC2)s1` (stereo not drawn), the “Percent Effect” value was 54.31%.

For `CCn1ccc(CNC(=O)c2cc(OC)cc(OC)c2)n1`, the “Percent Effect” value was 3.102%.

Take `O=C(NCCN1CCNC1=O)c1cc(-c2ccc(O)cc2)n[nH]1`: the “Percent Effect” value is recorded as 15.58%.

Turning to `COc1cccc(N2CCN(Cc3ncc[nH]3)CC2=O)c1`, the “Percent Effect” value was found to be -18.02%.

For `Cc1cccnc1CN1CCN(c2noc(-c3ccccc3)n2)CC1`, the “Percent Effect” value worked out at 16.84%.

For `CC(C)c1cc(C(=O)NCC2CCCN(c3ncccn3)C2)n(C)n1` (stereo not drawn), the “Percent Effect” value is recorded as 10.83%.

For the compound `COCC1c2nnn(CC3CC3)c2CCN1Cc1ccncc1.O=C(O)C(F)(F)F.O=C(O)C(F)(F)F` (stereo not drawn), the “Percent Effect” value is 18.59%.

In the case of `O=C(O)CN1CCOCC(Cc2ccc(Cl)cc2)C1` (stereo not drawn), the “Percent Effect” value was -49.54%.

For the compound `O=C(CCCOc1ccccc1)N1CCCC1Cn1cccn1` (stereo not drawn), the “Percent Effect” value is recorded as -5.631%.

Take `CCc1ccc(-c2cc(C(F)(F)F)nc(N3CCC(N)CC3)n2)cc1`: the “Percent Effect” value is recorded as 105.7%.

On to `O=C(NC1CCCN(c2ccccn2)C1)C1(c2ccccc2F)CC1` (stereo not drawn), for which the “Percent Effect” value is -27.34%.

Regarding `CS(=O)(=O)CCSc1n[nH]c(-c2ccc3c(c2)CCC3)n1`, the “Percent Effect” value is listed as 22.85%.

In the case of `Cc1cc(C2CCCN(C(=O)c3cccnc3)C2)ccn1` (stereo not drawn), the “Percent Effect” value is recorded as -13.34%.

Turning to `CC(NC(=O)c1cc(-c2cccc(Cl)c2)no1)C(=O)N1CCCC1` (stereo not drawn), the “Percent Effect” value was determined as 1.351%.

On to `CCn1cnnc1CNC(=O)N1CCN(c2cccs2)CC1`, for which the “Percent Effect” value is reported as -10.74%.

As to `CN(C(=O)C1(C#N)CCCCC1)c1nccs1`, the “Percent Effect” value is reported as 17.67%.

On to `Cc1cc2c(=O)n3c(nc2s1)CCN(C(=O)c1sc(C)nc1C)CC3`, for which the “Percent Effect” value is 10.24%.

Take `CS(=O)(=O)CCn1ccc(NC(=O)Cc2ccccc2F)n1`: the “Percent Effect” value was 11.43%.

With `O=C(Cn1ccc2ccccc21)N1CCC(Oc2cnccn2)CC1`, the “Percent Effect” value was found to be 24.96%.

For `Cc1ccccc1OCCN1CCn2c(C)nnc2C1`, the “Percent Effect” value is -10.78%.

Regarding `CCC1CCCCN1Cc1ncc(C(C)(C)C)o1` (stereo not drawn), the “Percent Effect” value was found to be -71.87%.

Consider `Cc1ccc(NC(=O)CNc2ccccc2C(N)=O)c(C)c1`, for which the “Percent Effect” value is given as -11.67%.

With `CC(=O)N[C@@H]1CN(c2nc(CO)cs2)C[C@H]1c1ccc(C)o1`, the “Percent Effect” value turned out to be 3.039%.

`Cc1ccc(C(=O)NCc2ccnc(C3CCCOC3)n2)s1` (stereo not drawn): the “Percent Effect” value is recorded as 2.557%.

Turning to `c1cnn(CCNCc2csc(-c3ccsc3)n2)c1`, the “Percent Effect” value was -2.857%.

For `COCCNc1cc(-c2ccccc2C(N)=O)c2cc[nH]c2n1`, the “Percent Effect” value is 26.26%.

For `CC(C)Nc1nc(C(=O)Nc2ccccn2)cs1`, the “Percent Effect” value is on record as 27.58%.

With `O=C(C1CCN(c2ccnc3ccc(Br)cc23)CC1)N1CCOCC1`, the “Percent Effect” value was -18.98%.

Turning to `c1ccc2sc(CN3CCCC3c3noc(C4CC4)n3)nc2c1` (stereo not drawn), the “Percent Effect” value is 50.21%.

As for `O=C(CN(Cc1ccccc1)CC1CCOCC1)Nc1nccs1`, the “Percent Effect” value is 42.61%.

As to `Cc1cc(N2CCC(O)(CN(C)C(=O)CCN)C2)c2cnccc2n1` (stereo not drawn), the “Percent Effect” value is listed as 27.99%.

On to `CC(C)C(=O)N1CCN(C(=O)c2cc(C(C)C)no2)[C@H]2CS(=O)(=O)C[C@H]21`, for which the “Percent Effect” value was 24.89%.

With `O=C(c1cccc2ccnn12)N1CCCC1Cn1cccn1` (stereo not drawn), the “Percent Effect” value is on record as 2.312%.

As for `CCC(=O)Nc1ccc(F)c(S(=O)(=O)NC(C)(C)C)c1`, the “Percent Effect” value is recorded as -2.357%.

For the compound `CC(CN1CCOCC1)NC(=O)NCc1cccs1` (stereo not drawn), the “Percent Effect” value is -17.54%.

Consider `Cc1cnn(CC(C)NCc2csc(-c3cccs3)n2)c1` (stereo not drawn), for which the “Percent Effect” value is reported as 3.673%.

`CN1CCOC(CNCc2coc(-c3cccc(Cl)c3)n2)C1` (stereo not drawn): the “Percent Effect” value is listed as 12.33%.

Regarding `COc1ccc(CNC(=O)c2ccc(Br)cn2)cc1`, the “Percent Effect” value was 8.291%.

For `COc1ccc(C2CN(c3cc(C)ncn3)CCN2C(C)=O)cc1` (stereo not drawn), the “Percent Effect” value was -53.77%.

In the case of `Cn1cc(CN2CCC(c3ncc(Cl)cc3S(C)(=O)=O)CC2)cn1`, the “Percent Effect” value is 39.28%.

Regarding `COCCCSc1ccc(NCc2scnc2C)cc1`, the “Percent Effect” value was found to be 22.43%.

In the case of `CCCn1cc(-c2cc(-c3ccoc3)c(C#N)c(N)n2)c(C)n1`, the “Percent Effect” value is listed as 46%.

Consider `CCSc1nc2ccccc2c(=O)n1OCC(=O)OC`, for which the “Percent Effect” value is 74.42%.

As for `CNC(=O)c1coc(-c2csc(C)n2)c1`, the “Percent Effect” value was 11.85%.

In the case of `CC(C)Sc1ccc(C(C)Nc2nc3c(cnn3C)c(=O)[nH]2)cc1` (stereo not drawn), the “Percent Effect” value worked out at 64.6%.

Regarding `CN1CCCC(c2nnc3n2CCN(S(=O)(=O)c2ccccc2Cl)C3)C1` (stereo not drawn), the “Percent Effect” value stood at 2.1%.

On to `Cc1csc(Nc2cc(C3CN(c4ccncn4)C3)nc(C)n2)n1`, for which the “Percent Effect” value was 23.54%.

As for `CCc1ccc(S(=O)(=O)Nc2cc(OC)c(OC)cc2C(=O)O)s1`, the “Percent Effect” value is recorded as 16.65%.

With `Cc1cc(NC(=O)c2nc(N3CCCC3)ncc2Cl)nc(C(C)C)n1`, the “Percent Effect” value was found to be 24.2%.

In the case of `Cc1nn(CC(=O)N2CCN(c3ccncc3)CC2)c(C)c1Cl`, the “Percent Effect” value was 1.786%.

With `Cc1nnc(N(CCC#N)CCC#N)s1`, the “Percent Effect” value came to 53.32%.

For the compound `c1cnc(N2CCOCC3(CCCN(c4nncs4)C3)C2)cn1` (stereo not drawn), the “Percent Effect” value is reported as -8.424%.

As for `O=S(=O)(NCCNc1ccc(-n2cccc2)nn1)c1cccs1`, the “Percent Effect” value is on record as 107.8%.

For the compound `O=C(Cn1ncc2c(c1=O)CCCCC2)Nc1cccc2[nH]ccc12`, the “Percent Effect” value turned out to be 32.47%.

For the compound `CCS(=O)(=O)N1CC(c2nc(-c3ccsc3)no2)C1`, the “Percent Effect” value is given as -31.96%.

Take `CC(C)(C)OC(=O)N1CCCc2ccc(NCc3ncc[nH]3)cc21`: the “Percent Effect” value worked out at -12.48%.

`CCOCCN1CCN(CCc2ccc3c(c2)CCO3)CC1`: the “Percent Effect” value was -8.246%.

Regarding `O=C(N1CCOCC1)N1CCc2ncc(CN3CCCCC3)n2CC1.O=C(O)C(F)(F)F`, the “Percent Effect” value stood at 15.78%.

For the compound `CCN(CC)S(=O)(=O)N1CC[C@H](c2ccccc2)[C@@H]2[C@H]1CCCCN2C`, the “Percent Effect” value was 1.905%.

As to `COc1ccc(-c2cc(C(=O)N3N=C(C)CC3(O)C(F)(F)F)[nH]n2)cc1` (stereo not drawn), the “Percent Effect” value was determined as -4.762%.

For `CCOC(=O)c1cc(C(C)(O)CCC=C(C)C)on1` (stereo not drawn), the “Percent Effect” value amounted to 106.6%.

Take `Cc1noc(C)c1-c1cccc(C2CN(S(=O)(=O)N(C)C)CCO2)n1` (stereo not drawn): the “Percent Effect” value was found to be 37.24%.

Turning to `CS(=O)(=O)N[C@H]1CCO[C@]2(CCN(C(=O)c3ccccn3)C2)C1.O=C(O)C(F)(F)F`, the “Percent Effect” value turned out to be 4.539%.

In the case of `COCc1nc(C2CCN(Cc3ncc[nH]3)CC2)no1`, the “Percent Effect” value worked out at -22.72%.

With `CC(=O)c1ccc(NC(=O)NCc2cccc(N(C)C)n2)cc1C`, the “Percent Effect” value was 76.43%.

In the case of `CC1CCN(c2ccc(C(=O)N3CCCC3c3ccc[nH]3)cn2)CC1` (stereo not drawn), the “Percent Effect” value was found to be 84.24%.

`Cl.Fc1cccc(CN2CCC(c3cc4ncccc4cn3)CC2)c1F`: the “Percent Effect” value is on record as 106.5%.

For `CN1CCN(C(=O)c2cc(-c3ccco3)cs2)CC1`, the “Percent Effect” value came to 25.84%.

With `c1cc(-c2ccc3c(c2)C2(CC3)CCN(c3nncs3)CC2)ccn1`, the “Percent Effect” value is given as 26.32%.

As for `O=C(COC[C@]12COC[C@H]1CN(C1CCC1)C2)N1CCCC1.O=C(O)C(F)(F)F`, the “Percent Effect” value is reported as -23.94%.

Regarding `Cc1noc(NC(=O)c2ccc(C)c(F)c2)n1`, the “Percent Effect” value was determined as 108.6%.

On to `COc1ccc(OC2CCN(c3ccncc3)CC2)cc1`, for which the “Percent Effect” value was found to be 27.59%.

On to `COc1ccc(CN(C)[C@@H]2CN(C(=O)c3cccnc3)C[C@H]2O)cc1`, for which the “Percent Effect” value came out at 29.94%.

`O=C(COc1coc(CN2CCCCCC2)cc1=O)c1ccccc1`: the “Percent Effect” value is recorded as -10.82%.

Turning to `CCNC(=O)[C@@H]1C[C@@H](NC(=O)Cc2ccncc2)CN1Cc1ccsc1`, the “Percent Effect” value is 31.97%.

In the case of `Cc1cnn(C2CN(Cc3nnc(Cc4ccccc4)o3)C2)c1`, the “Percent Effect” value stood at 75.37%.

Regarding `CN1C(=O)C2(CCN(C(=O)C3CCOCC3)CC2)c2ccccc21`, the “Percent Effect” value amounted to 10.41%.

For the compound `Cc1ccnn1CCC(=O)N1CCCC[C@]2(C)NC(=O)CCC[C@H]12`, the “Percent Effect” value was 0.426%.

`CCOc1ccc(NC(=O)NCCS(=O)(=O)CC)cc1C`: the “Percent Effect” value is listed as 60.38%.

Consider `CCc1nc(CN(C)Cc2ncc(-c3cccs3)o2)cs1`, for which the “Percent Effect” value is given as 22.49%.

For `Cn1ccc(NC(=O)Cc2ccccc2F)n1`, the “Percent Effect” value is -2.791%.

Regarding `COc1ncc(CN2C[C@@H]3CC[C@@](O)(c4ccc(C)cn4)[C@@H]3C2)cn1.O=C(O)CC(O)(CC(=O)O)C(=O)O`, the “Percent Effect” value is -1.54%.

On to `Cn1nc(CNS(=O)(=O)Cc2ccccc2F)c2c1CCCC2`, for which the “Percent Effect” value is recorded as 24.49%.

Turning to `COC(=O)C(NC(=O)COC1CCCCC1)c1ccccc1` (stereo not drawn), the “Percent Effect” value stood at 43.33%.

Turning to `CC1CN(c2ccc(CNC(=O)NCCO)cn2)CCO1` (stereo not drawn), the “Percent Effect” value is reported as 2.175%.

As to `CCCN(CCC)c1nc(N)nc(-c2cc(Cl)ccc2OC)n1`, the “Percent Effect” value came to 61.82%.

Turning to `CCn1ccnc1CN(C)C(C(=O)O)c1ccc(C(C)(C)C#N)cc1` (stereo not drawn), the “Percent Effect” value turned out to be -8.491%.

With `COc1ccc(OCc2cc(C(=O)N3CC=CC3)n[nH]2)c(Cl)c1`, the “Percent Effect” value came to 40.41%.

In the case of `O=C(NCC1CC1)Nc1cnc2cc(Cl)ccc2c1O`, the “Percent Effect” value is listed as -6.744%.
